Data taken from the supplement of paper PMC6555819.

How the values were obtained:
Assay in all cases: PBM binding z-score (relative to random genomic background probes); higher = stronger binding; sequences stand for … in GC…GCGATTGACAGCGTAGAATGAAGG
[1] = tested on: FXR:RXRa (NR concentration 270 nM, RXRa partner concentration 90 nM)
How it was run: (§1)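 Scanned fluorescence from custom Agilent 4×180K protein-binding microarrays was regression-normalized. Binding z-scores use random background probes as reference. Ligand-free nuclear receptor dimers were incubated on the arrays for 1 h and detected with antibodies against each partner (one per run).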

[2] = tested on: LXRa:RXRa (NR concentration 270 nM, RXRa partner concentration 90 nM)
How it was run: as §1

[3] = tested on: LXRa homodimer (NR concentration 270 nM)
How it was run: as §1

[4] = tested on: LXRb:RXRa (NR concentration 270 nM, RXRa partner concentration 90 nM)
How it was run: as §1

[5] = tested on: LXRb homodimer (NR concentration 270 nM)
How it was run: as §1

[6] = tested on: PPARa:RXRa (NR concentration 270 nM, RXRa partner concentration 90 nM)
How it was run: as §1

[7] = tested on: PPARg:RXRa (NR concentration 180 nM, RXRa partner concentration 90 nM)
How it was run: as §1

[8] = tested on: PPARg:RXRa 270nM:90nM, anti-RXR (NR concentration 270 nM, RXRa partner concentration 90 nM)
How it was run: as §1

[9] = tested on: PPARg:RXRa 30nM:10nM, anti-RXR (NR concentration 30 nM, RXRa partner concentration 10 nM)
How it was run: as §1

[10] = tested on: PPARg:RXRa 90nM:30nM, anti-RXR (NR concentration 90 nM, RXRa partner concentration 30 nM)
How it was run: as §1

[11] = tested on: PPARg:RXRa DBDmut IVT, anti-RXR (DBD mutation: RXRa K156A/R161A, NR concentration 270 nM, RXRa partner concentration 90 nM)
How it was run: as §1

[12] = tested on: PPARg:RXRa IVT, anti-PPARg (NR concentration 270 nM, RXRa partner concentration 90 nM)
How it was run: as §1

[13] = tested on: PPARg DBDmut:RXRa IVT, anti-PPARg (DBD mutation: PPARg1 K132A/R137A, NR concentration 270 nM, RXRa partner concentration 90 nM)
How it was run: as §1

[14] = tested on: PPARg DBDmut IVT, anti-PPARg (DBD mutation: PPARg1 K132A/R137A, NR concentration 270 nM)
How it was run: as §1

[15] = tested on: PPARg homodimer (NR concentration 180 nM)
How it was run: as §1

[16] = tested on: PXR:RXRa (NR concentration 270 nM, RXRa partner concentration 90 nM)
How it was run: as §1

[17] = tested on: PXR homodimer (NR concentration 270 nM)
How it was run: as §1

[18] = tested on: RARa:RXR (NR concentration 270 nM, RXRa partner concentration 90 nM)
How it was run: as §1

[19] = tested on: RARa homodimer (NR concentration 270 nM)
How it was run: as §1

[20] = tested on: RARb:RXRa (NR concentration 270 nM, RXRa partner concentration 90 nM)
How it was run: as §1

Sequence	PBM binding z-score [1]	PBM binding z-score [2]	PBM binding z-score [3]	PBM binding z-score [4]	PBM binding z-score [5]	PBM binding z-score [6]	PBM binding z-score [7]	PBM binding z-score [8]	PBM binding z-score [9]	PBM binding z-score [10]	PBM binding z-score [11]	PBM binding z-score [12]	PBM binding z-score [13]	PBM binding z-score [14]	PBM binding z-score [15]	PBM binding z-score [16]	PBM binding z-score [17]	PBM binding z-score [18]	PBM binding z-score [19]	PBM binding z-score [20]
GGAACGAGGGGATTCGAGTTGATAGCATGGCGAT	-0.431	-0.53	-0.577	-0.641	-0.654	-0.413	0.315	-0.471	-0.474	-0.523	0.388	-0.0839	-1.62	-0.321	-1.3	0.0775	-0.14	-0.588	-0.71	-0.414
ATACCAAGGTGATCGTGAGGACGTTGATACTAAC	0.587	0.135	-0.00187	0.0444	-0.331	-0.0562	0.622	0.0338	-0.0535	-0.287	0.171	1.03	0.678	-0.134	-0.121	0.502	0.387	1.03	0.115	0.704
TCATATAGGTAAAGGTGAAAGTTGAACGATATGA	1.54	1.75	0.158	1.89	-0.399	4.3	5.92	5.66	5.22	5.99	4	4.73	1.52	1.41	1.62	2.3	0.333	3.46	0.78	2.25
GCTAGTTGGTCAGGAAAAGGTCACACACCGGTCG	3.35	3.85	3.43	3.75	0.375	4.05	2.57	3.82	1.41	3.07	0.896	2.59	-0.101	0.0698	5.18	4.97	1.13	5.97	3.68	4.17
GTACCAAGGTGAATAGCTCGTTGATGAGTAGGCG	-0.0145	0.0679	-0.285	-0.246	-0.451	0.416	0.554	0.238	-0.33	-0.123	1.55	1.7	-0.0388	-0.301	-0.135	-0.403	-0.283	-0.0864	-0.272	0.887
TCTTGTAGATCAAGCAGGTCAAGAAAGCCTGAGT	0.916	1.2	0.357	1.67	-0.193	2.29	0.0976	1.6	2.11	2.16	1.73	1.75	0.414	-0.0194	0.82	1.7	0.497	1.91	0.192	1.79
ATATGTAGGTTTGCTGGGGTCATTCAGACTAGGC	3.58	3.85	1.58	4.47	1.4	4.53	2.69	3.1	0.969	2.19	3.16	3.12	1.39	1.41	1.83	5.71	7.95	4.72	1	2.53
ACAGACAGGTGATGAAGGAAACTCAGGCTATCAT	0.101	-0.0621	-0.0645	-0.383	-0.211	0.0161	0.66	-0.12	0.224	-0.159	-0.00583	0.186	0.678	0.42	0.36	-0.196	0.0696	0.162	0.228	0.275
CGTCCAAGGTCAAGGTCAGTAAAAGAGACTCGAA	7.33	5.66	1.22	4.68	0.908	5.72	6.21	5.92	2.62	4.87	3.53	4.49	0.553	0.71	4.59	4.72	1.84	5	3.01	5.53
TCTAGTTGTTCAAAGGTCACACACTCGAAATGCG	5.39	5.85	4.39	5.41	1.92	5.76	7.52	7.68	6.77	8.74	2.71	4.64	1.27	1.68	4.16	5.49	1.93	5.89	4.19	5
CTAGAAAGGTCGGTTGAGGTGAGTATACGGATAA	3.11	1.64	-0.0561	1.64	-0.0428	2.6	0.509	1.1	0.117	0.585	0.237	1.18	0.0511	0.00122	1.34	3.37	0.245	2.6	0.889	3.03
CCTATTAGTTGACCATAAGTGCAACCGAAGCTCG	0.669	0.833	1.25	0.757	1.09	0.517	0.672	0.74	0.581	0.574	0.899	0.364	1.12	0.839	1.89	1.11	1.66	0.812	2.6	0.81
TCTAGTTGGTCACTGAGGTCACACACGACGGGTA	4.03	3.64	2.55	3.59	0.98	4.32	3.24	3.98	3.27	3.68	2.68	4.25	2.09	2.11	4.13	4.97	2.81	5.06	2.05	4
ATATATAGGTTACATCCGGGTCATTCAGGCTATG	3.03	5.06	2.32	3.45	1.23	4.67	6.17	5.45	2.59	4.8	7.41	7.26	3.67	2.9	2.67	4.12	2.95	4.05	1.77	2.51
CCTATTAGTTGACCATAATGGCAACCGAAGCTCG	0.282	0.486	0.78	0.483	1.03	0.289	0.468	-0.0519	-0.187	0.0677	0.772	0.551	0.742	1.21	2	0.599	1.05	0.673	2.52	0.621
